From PubChem BioAssay
Shown are actives, neighbours in structure and some others; about 21% of the full set was active somewhere.
Shiga toxin inh = Shiga toxin inhibition | AID 2315 | inhibition, % at 38.7 µM | Vero cells, Shiga toxin protein synthesis inhibition reporter | actives 9.2% (n = 290,000); in the data active means inhibition mostly above about 28%, no sharp cut-off; inactive means mostly below about 43%
Pf growth 96h = P. falciparum growth inhibition at 96 hour, primary screen for plastid delayed-death inhibitors | P. falciparum luciferase reporter growth, 96 h | Potency, µM (titrated, usually from 28.7 µM), hits mostly inhibitors | actives 6.9% (n = 320,000) | AID 504834
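96 h incubation, 37 C, 5% CO2, of luciferase-reporter P. falciparum-infected RBCs (2% hematocrit, 0.05% parasitemia final) with test compounds; endpoint luminescence.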
NS1 inh = inhibitors of influenza NS1 protein function; actives 0.4% (n = 270,000); AID 2326; Potency, µM (top dose mostly 46.1 µM); calls by dose curve; further: actives are rising curves; nearly all actives have a fitted effect of over 50% in size
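Growth recovery, yeast-based: influenza A NS1 expressed in S. cerevisiae causes slow growth, and suppressors are detected by OD600. The parent strain without NS1 is used as positive control.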
Cycloheximide cs = affects cycloheximide protein synthesis inhibition readout, counter-screen; cell reporter, cycloheximide protein synthesis inhibition counterscreen; max response, %; actives 12% (n = 300,000); in the data active means max response mostly above about 13%, no sharp cut-off; inactive means mostly below about 14%; further: read at 38.3 µM for the half of the compounds with a filed dose
Pf growth 48h = inhibits P. falciparum growth in the first generation, 48 h; Potency, µM (top dose mostly 28.7 µM), hits mostly inhibitors; P. falciparum luciferase growth in erythrocytes, 48 h; actives 5.9% (n = 310,000)
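Growth was read as firefly luciferase luminescence after a 48 h, 37 C, 5% CO2 exposure of compounds to reporter-bearing P. falciparum cultures (0.1% parasitemia, 2% hematocrit final) in Albumax-supplemented RPMI 1640.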
Of the large screens only hits and unclear results are named; the others gave an inactive call. Unless noted, the call rests on the fitted dose curve; in most records, active means well fitted inhibition curve with a large enough effect; inconclusive means small, poorly fitted or top-dose-only effect, or another doubt; inactive means no such curve, though single readings can be large or run the other way.

COc1cccc(CCNC(=O)CC2C(=O)NCCN2Cc2ccc(Cl)c(F)c2)c1 (centres undefined)	none
CC(C)Oc1ccc(Cc2c(O)nc(NCCCN(C)C)[nH]c2=O)cc1	none
C=C(C)Cn1c(CCn2c3ccccc3c3ccccc32)n[nH]c1=S	Pf growth 96h 7.38µM
Cc1ccc(CN(C)C(=O)c2cc(Br)c(Br)s2)o1	none
COc1ccccc1OCCCCN1CCN(C(c2ccccc2)c2ccccc2)CC1	Pf growth 96h 12µM, Pf growth 48h inconclusive
CCOC(=O)c1cnc(-n2nc(C)cc2C)nc1NCc1ccccc1	Pf growth 48h 1.65µM
CC(=O)c1cccc(Nc2nc(-c3sc(C)nc3C)cs2)c1	Cycloheximide cs 11.6
COC(=O)c1ccc(C(=O)OC)c(NC(=S)N2CCN(c3cccc(Cl)c3)CC2)c1	none
Cc1ccc(C)c(CN2C(=O)C3CCCN3c3ccc(C#N)cc32)c1 (centres undefined)	Pf growth 96h 9.28µM, Pf growth 48h inconclusive
CS(=O)(=O)c1ccccc1-c1csc(N2CCC(C(N)=O)CC2)n1	none (no result: Shiga toxin inh, NS1 inh, Cycloheximide cs)
Cc1ccc(NC(=S)NCc2ccccc2)c(C)c1	Pf growth 96h inconclusive, Cycloheximide cs 10, Pf growth 48h inconclusive
COc1cccc(CN2CCNC(=O)C2CC(=O)NCCN2CCCCC2=O)c1 (centres undefined)	Pf growth 96h 10µM
O=C(CCC(=O)N(CC(=O)NC1CCCCC1)Cc1cccs1)Nc1ccccn1	none (no result: NS1 inh)
COc1ccccc1NC(=S)NNC(=O)c1nn(C)cc1Cl	Pf growth 96h 6.6µM, Pf growth 48h inconclusive
Cc1ccc(NC(=O)COc2ccccc2[N+](=O)[O-])nc1	Shiga toxin inh 56 (no result: NS1 inh)
c1ccc(-c2ccccc2OCCCCN2CCCCC2)cc1	Pf growth 48h 10µM
CCOc1ccc(NC(=O)CCNC(=O)c2ccco2)cc1	Cycloheximide cs 19.3
C/C=C(\C)C(=O)N[C@@H](c1ccccc1)[C@@H](O)C(=O)O[C@H]1C[C@@]2(O)[C@@H](OC(=O)c3ccccc3)C3[C@](C)(C(=O)[C@H](OC(C)=O)C(=C1C)C2(C)C)[C@@H](O)C[C@H]1OC[C@@]31OC(C)=O (some centres undefined)	Pf growth 96h 0.0329µM, Pf growth 48h inconclusive
COc1ccc(C)cc1S(=O)(=O)N1CCCC(C(=O)N2CCN(c3ccccc3)CC2)C1 (centres undefined)	Pf growth 96h 10µM, Pf growth 48h 7.4µM
Cc1cc[n+](Cc2ccc([N+](=O)[O-])cc2)cc1	Pf growth 48h inconclusive
Cc1ccc2nc(-c3ccc(NC(=O)COC(=O)c4ccc(=O)[nH]c4)cc3)sc2c1	Shiga toxin inh 61, Cycloheximide cs 65
CCOC(=O)c1cc2c(=O)n3cccc(C)c3nc2n(CCCOC)c1=NC(=O)c1cccnc1	Pf growth 48h inconclusive
Cc1ccc(-c2nc(-c3ccccn3)sc2CC(=O)O)cc1	none
N#Cc1nc(-c2ccccc2F)oc1N1CCCCC1	none (no result: Pf growth 48h)
C/C(=N\Nc1ccc(Cl)cc1)c1c(O)cc(C)oc1=O	none (no result: NS1 inh)
CCCCn1c(=NC(=O)c2ccco2)c(C(=O)OCC)cc2c(=O)n3ccccc3nc21	Pf growth 48h inconclusive (no result: Pf growth 96h)
Cc1ccc(NC(=O)c2ccccc2N(C)S(=O)(=O)c2ccccc2)c(C)c1	none
Brc1ccc(C2=N[C@@H](Cc3ccccc3)CO2)cc1	Shiga toxin inh active, Cycloheximide cs 57.3 (no result: Pf growth 96h, NS1 inh, Pf growth 48h)
CCOCCCNC(=O)/C(C#N)=C/c1ccc(-c2ccc(S(=O)(=O)N3CCOCC3)cc2)o1	Pf growth 96h 13µM
CC1(C)CC(=O)C(C=NCCc2ccccn2)=C(O)C1	none (no result: Pf growth 96h)
OCCNc1nc(C2CC2)nc2c1nnn2Cc1ccccc1Cl	Pf growth 96h inconclusive
CC1CCN(c2oc(-c3cccc4ccccc34)nc2C#N)CC1	none
O=C(CCCNC(=O)c1ccc(Cl)cc1)Nc1ncccc1O	Pf growth 96h 8.3µM, Pf growth 48h inconclusive
CN(C)C(=S)NC(=O)C12CC3(C)CC(C)(CC(C)(C3)C1)C2	Pf growth 96h inconclusive
COC(=O)C1=C(c2ccccc2OCc2ccccc2)C[C@@H]2CC[C@H]1N2C(=O)NCc1cccc(F)c1	Pf growth 96h inconclusive, Pf growth 48h 9.3µM (no result: Shiga toxin inh, NS1 inh, Cycloheximide cs)
Cc1cc(=O)oc2cc(OCC(=O)Nc3ccc(F)cc3F)ccc12	none (no result: Shiga toxin inh, NS1 inh, Cycloheximide cs)
COc1ccc(S(=O)(=O)N2CCCC2)cc1NC(=O)c1ccccc1	Pf growth 96h 12µM
COc1ccc(C(C)N2CC34C=CC(O3)C(C(=O)OCC(C)C)C4C2=O)cc1 (centres undefined)	Pf growth 96h 14.7µM
O=C(/C=C/c1ccc(F)cc1)NC(Cc1c[nH]c2ccccc12)C(=O)O (centres undefined)	none (no result: NS1 inh)
O=C(NCC1CCCO1)c1ccc(NS(=O)(=O)c2ccccc2)cc1 (centres undefined)	none
C/C(=C\c1ccc(N)cc1)c1nc2ccccc2[nH]1	Shiga toxin inh 61, Cycloheximide cs 49
Cn1ncc2c(Nc3ccccc3Cl)nc(Nc3ccccc3Cl)nc21	Pf growth 96h inconclusive, Pf growth 48h 7.4µM
COc1ccccc1NC(=S)NNC(=O)c1nn(C)c(C)c1Cl	Cycloheximide cs 34 (no result: Pf growth 48h)
Cc1cccc(-c2cccc(NC(=O)C3CCCN(C(=O)c4ocnc4C)C3)c2)c1 (centres undefined)	Shiga toxin inh 40, Pf growth 96h inconclusive, Cycloheximide cs 29
CC1(C(=O)N2CCC(CC3CC(c4ccc(Cl)cc4)=NO3)(C(=O)NCC3CCCCC3)CC2)CC1 (centres undefined)	Pf growth 96h 1.5µM, Pf growth 48h inconclusive
COC(=O)/C(=C\c1ccc(O)cc1)c1nc2ccccc2[nH]1	Shiga toxin inh 60, Cycloheximide cs 35 (no result: NS1 inh)
O=c1cc(-c2ccccc2)[nH]c2ccc(Cl)cc12	Shiga toxin inh active, Cycloheximide cs 43.6 (no result: Pf growth 96h, NS1 inh, Pf growth 48h)
CC1(c2ccc(Cl)c(Cl)c2)NC(=S)N2C1NC(=S)N2c1ccccc1 (centres undefined)	Pf growth 96h inconclusive
CCSC[C@@H](N)C(=O)O	none (no result: Shiga toxin inh, Pf growth 96h, Cycloheximide cs, Pf growth 48h)
Cc1onc(-c2c(F)cccc2Cl)c1C(=O)OCC(=O)NC(c1ccccc1)c1ccccc1	Pf growth 48h 12µM (no result: Pf growth 96h)
Cc1onc(-c2ccccc2)c1C(=O)OCC(=O)Nc1ccc(Cl)cc1	Pf growth 48h inconclusive (no result: Shiga toxin inh, NS1 inh, Cycloheximide cs)
O=C(CCn1c(=O)c2ccccc2n(CC(=O)NC2CCCC2)c1=O)NCc1ccco1	none (no result: Pf growth 96h)
Cc1ccccc1-c1nnn(Cc2ccc(-c3nn[nH]n3)cc2)n1	Pf growth 96h inconclusive
Cc1ccc(C(O)Cn2nc(C)cc2C)cc1 (centres undefined)	none (no result: Shiga toxin inh, NS1 inh, Cycloheximide cs)
Cc1cc(C)cc(NC(=O)CSc2nc3nc(C)cc(C)n3n2)c1	Pf growth 48h inconclusive (no result: Shiga toxin inh, NS1 inh, Cycloheximide cs)
